Consider 12 compounds from the supplement of paper PMC6897291.

The assay deals with U-2932. The assay can be described thus: growth inhibition by drug alone (1 - RLU/untreated control) (fraction); higher = stronger inhibition. The following applies: 1000 nM; time (day): 5; 177Lu-lilotomab satetraxetan 0 ug/ml. The gist of the method:
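RIVA or U-2932 cells, untreated or pretreated 18 h with a radiolabelled anti-CD37 antibody conjugate (~600 MBq/mg; 0.5 µg/ml RIVA, 1 µg/ml U-2932), were washed and seeded at 3,000 cells/well on plates pre-printed with the Selleck Cambridge Cancer Compound library. Doses were 10/100 nM (RIVA) or 10/1,000 nM (U-2932). RealTime-Glo luminescence was read daily from day 3 after 1 h at 37°C. Growth inhibition is 1 − RLU/mean of 48 untreated no-drug wells per plate.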
In the case of `COc1ccc(S(=O)(=O)Nc2cccnc2Nc2ccc(O)cc2)cc1`, the “growth inhibition by drug alone” value is 0.932.
`C[C@]12CCC(=O)C=C1CC[C@@H]1[C@@H]2[C@@H](O)C[C@@]2(C)[C@H]1CC[C@]2(O)C(=O)CO` [Hydrocortisone (Cortisol)]: the “growth inhibition by drug alone” value worked out at 0.221.
With `COc1cc(OC2CCN(C)CC2)ccc1Nc1ncc2c(n1)n(C1CCCC1)c(=O)n2C`, the “growth inhibition by drug alone” value was -0.206.
Turning to `Nc1nc(F)nc2c1ncn2[C@@H]1O[C@H](CO)[C@@H](O)[C@@H]1O` [Fludarabine (Fludara)], the “growth inhibition by drug alone” value was -0.0649.
The figure for `Nc1nc(Nc2ccc(S(N)(=O)=O)cc2)nn1C(=O)c1c(F)cccc1F` is 0.398; for `Nc1ncn([C@@H]2O[C@H](CO)[C@@H](O)[C@H]2O)c(=O)n1` [Azacitidine (Vidaza)] it is 0.0181.
In the case of `COc1cc2nccc(Oc3ccc(NC(=O)NC4CC4)c(Cl)c3)c2cc1C(N)=O` [E7080 (Lenvatinib)], the “growth inhibition by drug alone” value was -0.0471.
As for `Nc1ccn([C@@H]2O[C@H](CO)[C@@H](O)[C@@H]2O)c(=O)n1` [Cytarabine], the figure is 0.585.
As for `Nc1cccc2c1C(=O)N(C1CCC(=O)NC1=O)C2=O` (configuration not stated) [Pomalidomide], the “growth inhibition by drug alone” value came to 0.271.
The figure for `CN(C)c1nc(N(C)C)nc(N(C)C)n1` [Altretamine (Hexalen)] is -0.114.
On to `Cc1[nH]c(/C=C2\C(=O)Nc3ccc(S(=O)(=O)N(C)c4cccc(Cl)c4)cc32)c(C)c1C(=O)N1CCN(C)CC1`, for which the “growth inhibition by drug alone” value is -0.0232.
`O=C(O[C@@H]1Cc2c(O)cc(O)cc2O[C@@H]1c1cc(O)c(O)c(O)c1)c1cc(O)c(O)c(O)c1` [(-)-Epigallocatechin gallate]: the “growth inhibition by drug alone” value is -0.154.
